Pf Dd2 growth: P. falciparum Dd2 growth inhibitors, primary screen, SYBR Green fluorescence, single dose replicates; 72 h; hits give low values; activity change, % at 10 µM; 2.3% of 94,000 active; in the data active = activity change below about -80%; inconclusive = no clear call, values can overlap the other calls
C diff growth: C. difficile growth inhibitors, primary screen, HTS; AID 1259249, 2017; growth activity, negative = inhibition, % at 16 µg/mL (by protocol); Clostridium difficile clinical isolate growth, OD600, 24 h; hits give low values; 0.25% of 86,000 active;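 active = mean growth activity at or below -80% and every replicate also at or below -80%; inconclusive = mean at or below -80% but some replicate above -80%; inactive = mean growth activity above -80%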
T cruzi growth: T. cruzi intracellular proliferation inhibitors, primary screen, cell-based, beta-gal Tulahuen parasites, NIH3T3 host, luminescence; T. cruzi beta-gal in NIH3T3, GalScreen luminescence, 90 h; inhibition, % at 8.34 µM; 5.9% of 77,000 active; AID 624255, 2012;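 active = mean inhibition above about 93%, with at least 55% of replicates each passing it, limit read from the data, passing the limit was not always enough; inconclusive = only one of those two conditions holds; inactive = neither condition holds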
A number is an active result; . = inactive; ? = inconclusive; / = not tested or not shown; ! = a repeat was not active. Hits are enriched below; roughly 6.7% of the tested compounds scored in any of these assays.

SMILES | Pf Dd2 growth | C diff growth | T cruzi growth
C[C@H]1CN([C@@H](C)CO)C(=O)c2cccc(NC(=O)CCCCCC(=O)Nc3ccccc3N)c2O[C@H]1CN(C)Cc1ccc(Cl)c(Cl)c1 | -88 | . | /
COc1ccc(NC(=O)N2CCCCN3[C@H](CO)[C@H](c4ccc(C#Cc5ccccc5)cc4)[C@@H]3C2)cc1 | -84 | . | .
COc1ccc(C#Cc2ccc3c(c2)O[C@H](CN(C)S(=O)(=O)c2ccccc2F)[C@@H](C)CN([C@@H](C)CO)S3(=O)=O)cc1 | -85.7 | . | /
CCCC#Cc1ccc2c(c1)O[C@H](CN(C)C(=O)Nc1ccccc1F)[C@H](C)CN([C@H](C)CO)S2(=O)=O | . | . | /
C[C@H]1CN([C@@H](C)CO)C(=O)c2cc(-c3cccc(F)c3)cnc2O[C@H]1CN(C)C(=O)C1CCC1 | . | . | /
COc1cccc(S(=O)(=O)Nc2ccc3c(c2)OC[C@H](C)N(Cc2ccccc2F)C[C@@H](C)[C@H](OC)CN(C)C3=O)c1 | . | / | .
C[C@H]1CCCCO[C@@H](CN(C)Cc2ccc(C(=O)O)cc2)[C@@H](C)CN([C@@H](C)CO)C(=O)c2cc(NC(=O)Nc3ccc(C(F)(F)F)cc3)ccc2O1 | . | . | .
C[C@@H]1CN([C@@H](C)CO)C(=O)c2cc(-c3cccc(F)c3)cnc2O[C@H]1CN(C)S(=O)(=O)c1cccc(F)c1 | . | / | .
C[C@H](CO)N1C[C@H](C)[C@H](CN(C)C(=O)Cc2ccccn2)Oc2ncc(/C=C/c3ccccc3)cc2C1=O | . | . | .
C[C@@H]1CN([C@H](C)CO)C(=O)c2cc(NC(=O)CCCN(C)C)ccc2O[C@@H]1CN(C)Cc1ccc2c(c1)OCO2 | . | . | /
CNC(=O)C[C@@H]1CC[C@@H]2[C@H](COc3ccc(NC(=O)Nc4cc(C)cc(C)c4)cc3C(=O)N2C)O1 | . | . | .
C[C@H]1CN([C@@H](C)CO)C(=O)c2cc(C#Cc3ccccc3F)cnc2O[C@@H]1CN(C)C(=O)C1CCCCC1 | -85 | . | /
C[C@H]1CN([C@@H](C)CO)C(=O)c2c(c3ccccc3n2C)-c2ccccc2CO[C@H]1CN(C)S(=O)(=O)c1ccc(Cl)cc1 | -86.1 | / | .
C[C@@H]1CN([C@H](C)CO)C(=O)c2cc(C#Cc3ccccc3)cnc2O[C@H]1CN(C)C(=O)CCN1CCCCC1 | -90 | . | .
CO[C@H]1CC[C@H]2CCOc3c(C#N)cccc3C(=O)N(C)[C@H](C)C(=O)N(C)C[C@@H]1O2 | . | / | .
COc1ccc(-c2ccccc2[C@H]2[C@@H](CO)N(C(=O)NC3CCCCC3)[C@H]2C#N)cc1 | . | . | /
COc1ccc2c3c(n(C)c2c1)[C@H](CO)N(CC1CC1)CC31CCN(S(=O)(=O)c2cccs2)CC1 | . | . | /
COc1ccc(NC(=O)N(C)C[C@@H]2OCc3ccccc3-c3c(n(C)c4ccccc34)C(=O)N([C@H](C)CO)C[C@@H]2C)c(OC)c1 | . | . | .
COc1ccc2c3c([nH]c2c1)[C@@H](CO)N(Cc1cccc(F)c1)CC31CN(C(C)=O)C1 | -85.0 | . | /
O=C(C[C@@H]1C[C@H]2c3cc(NC(=O)C4CCOCC4)ccc3O[C@H]2[C@H](CO)O1)NCc1cccc(F)c1 | . | . | .
Cc1ccccc1S(=O)(=O)N1CCCCN2[C@H](C1)[C@@H](c1ccc(-c3cncnc3)cc1)[C@@H]2CO | . | . | .
C[C@@H]1CCCCO[C@H](CN(C)C(=O)NC2CCCCC2)[C@H](C)CN([C@H](C)CO)C(=O)c2cc(NS(=O)(=O)c3cn(C)cn3)ccc2O1 | . | . | .
COc1ccc(CN(C)C[C@H]2Oc3c(NC(=O)Nc4ccc(C(F)(F)F)cc4)cccc3C(=O)N([C@@H](C)CO)C[C@H]2C)cc1 | . | -101 | /
C[C@@H]1CCCCO[C@H](CN(C)C)[C@H](C)CN([C@H](C)CO)C(=O)c2cc(NC(=O)Nc3cccc4ccccc34)ccc2O1 | -86 | . | .
COc1ccc(CN(C)C[C@@H]2OCCCC[C@@H](C)Oc3ccc(NS(=O)(=O)c4c(C)noc4C)cc3C(=O)N([C@H](C)CO)C[C@@H]2C)cc1 | . | . | .
SMILES | Pf Dd2 growth | C diff growth | T cruzi growth
O=C(Nc1ccc2c(c1)OCO2)N1C[C@@H]2N[C@H](C1)C2c1ccc(C=Cc2ccccc2)cc1 (stereo partly drawn) | . | -99! | /
COc1cccc(-c2cn(CC[C@@H]3CC[C@H](NC(=O)CN(C)C)[C@H](CO)O3)nn2)c1 | . | / | .
N#C[C@@H]1[C@H](c2ccc(C#CC3CCCCC3)cc2)[C@@H](CO)N1C(=O)Nc1ccc(F)cc1 | ? | . | /
C[C@@H]1CCCCO[C@@H](CN(C)C(=O)Nc2ccc(F)cc2)[C@@H](C)CN([C@@H](C)CO)C(=O)c2cc(NC(=O)Nc3cccc4ccccc34)ccc2O1 | . | . | .
C/C=C/c1ccc2c(c1)O[C@@H](CN(C)C(=O)c1ccc(F)cc1)[C@H](C)CN([C@H](C)CO)S2(=O)=O | . | / | /
C[C@@H]1CN([C@@H](C)CO)S(=O)(=O)c2ccc(C#CC3CCCCC3)cc2O[C@H]1CN(C)Cc1cccnc1 | . | / | .
C[C@@H]1CN([C@H](C)CO)C(=O)c2cc(C3=CCCC3)cnc2O[C@H]1CN(C)C(=O)c1ccc2c(c1)OCO2 | . | . | /
C[C@H](CO)N1C[C@H](C)[C@H](CN(C)S(=O)(=O)c2ccc(Cl)cc2)Oc2ccc(N(C)C)cc2C1=O | . | . | /
CCCN(C)C[C@@H]1OCCCC[C@@H](C)Oc2ccc(NC(=O)Nc3cccc4ccccc34)cc2C(=O)N([C@H](C)CO)C[C@@H]1C | ? | . | .
Cc1ccc(-c2ccc3c(c2)O[C@H](CN(C)C(=O)NC(C)C)[C@H](C)CN([C@@H](C)CO)S3(=O)=O)cc1 | . | . | .
CCCN(C)C[C@H]1Oc2ncc(C#Cc3ccc(F)cc3)cc2C(=O)N([C@@H](C)CO)C[C@H]1C | -86 | . | .
COc1ccc(C#Cc2ccc3c(c2)[C@H]2[C@H](CCN2Cc2ccncc2)[C@H](CO)N3)cc1 | -94 | . | /
Cc1ccc(S(=O)(=O)Nc2ccc3c(c2)C(=O)N([C@H](C)CO)C[C@H](C)[C@@H](CN(C)S(=O)(=O)c2ccc(Cl)cc2)OCCCC[C@H](C)O3)cc1 | . | . | .
CCCC(=O)N1CC2(CCN(C(=O)Nc3cccc(F)c3)CC2)c2c(n(C)c3cc(OC)ccc23)[C@H]1CO | -86 | . | /
Cn1cnc(CCNC(=O)C[C@H]2CC[C@H]3[C@@H](COC[C@H](O)CN3C(=O)Nc3ccc(Cl)cc3)O2)c1 | . | / | .
C[C@@H]1CN([C@@H](C)CO)C(=O)c2c(c3ccccc3n2C)-c2ccccc2CO[C@@H]1CN(C)Cc1cccc(C(F)(F)F)c1 | -90.5 | . | /
C[C@@H]1CCCCO[C@@H](CN(C)S(=O)(=O)c2cccs2)[C@@H](C)CN([C@H](C)CO)C(=O)c2cc(NS(=O)(=O)c3ccccc3)ccc2O1 | . | . | .
COc1ccc2c3c(n(C)c2c1)[C@@H](CO)N(C(=O)C1CCOCC1)CC31CCN(C(=O)Nc2cccc(F)c2)CC1 | . | . | /

Compound activity (PubChem)
